Several values for one entry are separate records, joined by “and”; a condition that tells them apart may be missing. Equal entries are not always repeated.
Tests used:
[1] = molecular target: Bromodomain-containing protein 4 (Homo sapiens) (UniProt O60885); details: Compound concentration 10.0 uM, Protein concentration 2.0 uM
[2] = molecular target: T1, Transcription intermediary factor 1-alpha (Homo sapiens) (UniProt O15164); details: Compound concentration 10.0 uM, Protein concentration 2.0 uM
T1 sequence (whole entry): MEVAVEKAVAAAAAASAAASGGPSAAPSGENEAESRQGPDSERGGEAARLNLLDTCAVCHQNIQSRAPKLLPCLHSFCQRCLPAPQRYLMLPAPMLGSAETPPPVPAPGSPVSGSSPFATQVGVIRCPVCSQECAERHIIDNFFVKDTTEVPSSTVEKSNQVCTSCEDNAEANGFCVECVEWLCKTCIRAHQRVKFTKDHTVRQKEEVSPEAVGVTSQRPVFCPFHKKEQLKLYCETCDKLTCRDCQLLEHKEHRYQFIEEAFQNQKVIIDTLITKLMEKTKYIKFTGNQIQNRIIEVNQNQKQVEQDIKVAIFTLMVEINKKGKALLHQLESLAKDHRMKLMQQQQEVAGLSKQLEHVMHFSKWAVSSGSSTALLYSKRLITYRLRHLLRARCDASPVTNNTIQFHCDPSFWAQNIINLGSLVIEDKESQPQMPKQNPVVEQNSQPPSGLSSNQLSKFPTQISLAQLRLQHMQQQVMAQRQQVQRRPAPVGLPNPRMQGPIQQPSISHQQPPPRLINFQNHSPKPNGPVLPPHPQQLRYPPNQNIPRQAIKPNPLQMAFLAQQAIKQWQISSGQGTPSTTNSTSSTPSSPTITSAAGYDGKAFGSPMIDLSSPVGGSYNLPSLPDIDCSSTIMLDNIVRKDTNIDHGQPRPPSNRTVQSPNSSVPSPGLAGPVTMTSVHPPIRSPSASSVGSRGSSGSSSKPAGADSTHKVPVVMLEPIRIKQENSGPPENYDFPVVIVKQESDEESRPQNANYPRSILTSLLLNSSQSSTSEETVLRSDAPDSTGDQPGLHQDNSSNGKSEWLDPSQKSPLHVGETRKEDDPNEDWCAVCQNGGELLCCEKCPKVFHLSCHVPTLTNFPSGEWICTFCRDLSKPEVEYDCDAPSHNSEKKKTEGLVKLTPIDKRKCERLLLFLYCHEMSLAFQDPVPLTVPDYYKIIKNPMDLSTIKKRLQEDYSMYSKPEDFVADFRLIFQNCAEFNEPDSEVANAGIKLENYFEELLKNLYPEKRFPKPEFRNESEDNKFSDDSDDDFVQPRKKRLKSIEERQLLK

Cc1cc(=O)n(C)c2cc(N3C(=O)CC[C@@H](NS(=O)(=O)CC(C)C)[C@@H]3c3ccc(Cl)cc3)ccc12
ΔTm [1]: -0.29 °C and 0.14 °C
ΔTm [2]: 0.23 °C
